Compound activity (PubChem)
The list is not random: actives were taken first. Their share in the collection is about 2.7%.
A549 tox = counter-screen for Nrf2 inhibitors: cytotoxicity in A549 cells | AID 504648 | Potency, µM (doses to about 46 µM), for the others: at the highest dose activity change, negative = cytotoxicity, most hits filed as inhibitors | 390,000 tested, 0.16% active | A549 ARE-Fluc cells, CellTiter-Fluor viability, 18-24 h; note: potency is the fitted concentration of half-maximal effect; % is set by controls: 0 for no effect and ±100 for the full control effect
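A549 ARE-Fluc cells in 5% FBS OPTI-MEM, 5000 cells/well, rested 2 h then exposed to compounds in concentration-response for 18-24 h at 37 °C. Viability by CellTiter-Fluor fluorescence (Ex 405/Em 525) after 30 min; luciferase luminescence (BugLite, 15 min, RT) read afterwards.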
Nrf2 ARE act = Nrf2 pathway activation; AREc32 ARE-luciferase reporter (MCF7-derived line), luminescence, 24 h; Potency, µM (highest dose often 46.1 µM), without a hit: at the highest dose activation, hits mostly activators; 410,000 tested, 0.31% active; AID 624171; note: potency is the fitted concentration of half-maximal effect; % of control where 0% means no effect; nearly all actives have a fitted effect of over 65% in size
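AREc32_Fluc, 1000 cells/well, OPTI-MEM + 5% FBS, o/n 37 deg C 5% CO2; 23 nL cpd by pin tool, 24 hr; Steady-Glo 30 min RT, luminescence.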
Nrf2 inh = inhibitors of Nrf2 signaling. A549 ARE-Fluc reporter, luciferase luminescence, 18-24 h. Potency, µM (doses to about 46 µM), inactives show at the highest dose activity change, negative = inhibition, hits mostly inhibitors. 360,000 tested, 2.1% active. AID 504444; note: potency is the fitted concentration of half-maximal effect; % is set by controls: 0 for no effect and ±100 for the full control effect; nearly all actives have a fitted effect of over 60% in size
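Concentration-response testing used A549 ARE_Fluc cells at 5000 cells/well. Following an 18-24 h compound incubation, viability was read by fluorescence (Ex 405/Em 525) and luciferase output by luminescence.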
LDHA block = blocks human lactate dehydrogenase A | 480,000 tested, 0.15% active | P00338 | activity change, % (values are at about 110 or 230 µM) | purified LDHA, NADH/diaphorase-resazurin fluorescence; hits give low values; in the data active = activity change below about -30%; inconclusive = mostly about -25% to -30%;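 note: plate controls were DMSO wells for no effect and wells without enzyme for full effect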
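LDH5 2 nM; NADH 0.06 mM, pyruvate 0.2 mM; 200 mM Tris pH 7.4, EDTA, Tween-20; 5 min RT. Detection: diaphorase 0.133 mg/mL + resazurin 37 µM, fluorescence ex540/em590 at 0 and 20 min; normalized to enzyme-free and DMSO wells.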
ERG-DNA inh = ERG Ets/DNA interaction inhibition; fluorescence polarization, His-ERG Ets domain / labelled DNA; P11308; AID 624246; Potency, µM (top dose mostly 76.9 µM), inactives show at the highest dose FP activity, negative = inhibition, hits mostly inhibitors; 370,000 tested, 0.028% active; active = well fitted inhibition curve with a large enough effect in the polarisation, with a control signal flat; inconclusive = small, poorly fitted or top-dose-only effect, or effect the other way, or a change in a side signal; inactive = no such curve, though single readings can be large or run the other way; the % refers to the polarisation;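 note: polarization taken with two DNA probes labelled with fluorescein and Texas red; potency is the fitted concentration of half-maximal effect; % of control where 0% means no effect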
Target sequence (P11308 whole entry, looked up, the tested form may be a part): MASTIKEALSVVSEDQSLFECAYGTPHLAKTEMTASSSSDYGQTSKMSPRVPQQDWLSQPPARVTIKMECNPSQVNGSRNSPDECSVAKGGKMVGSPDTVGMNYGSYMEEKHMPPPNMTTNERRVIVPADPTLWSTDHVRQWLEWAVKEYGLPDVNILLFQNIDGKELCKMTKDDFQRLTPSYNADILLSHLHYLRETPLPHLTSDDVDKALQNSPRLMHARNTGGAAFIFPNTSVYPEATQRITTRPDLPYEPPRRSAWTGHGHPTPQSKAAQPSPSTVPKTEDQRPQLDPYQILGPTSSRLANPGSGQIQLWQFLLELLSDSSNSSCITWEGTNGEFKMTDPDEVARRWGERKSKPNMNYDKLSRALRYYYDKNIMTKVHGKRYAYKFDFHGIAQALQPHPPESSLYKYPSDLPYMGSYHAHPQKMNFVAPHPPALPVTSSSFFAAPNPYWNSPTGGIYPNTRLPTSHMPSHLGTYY
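His-tagged ERG Ets domain (1 uM in the protein solution; 300mM KCl, 50mM Tris-HCl, 1mM EDTA, 1mM DTT, pH 7.5) received compound, then a probe mix of 5 nM fluorescein-DNA and 100nM Texas-615-DNA. Fluorescence polarization was read for both dyes.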
ALOX12 inh = ALOX12 (human) lipoxygenase inhibition | purified 12hLO, xylenol orange hydroperoxide absorbance | Potency, µM (series often up to 108 µM), inactives show top-dose activity change, negative = inhibition, most hits filed as inhibitors | 580,000 tested, 1.1% active; note: potency is the fitted concentration of half-maximal effect; % is set by controls: 0 for no effect and ±100 for the full control effect
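Purified human 12hLO at 150 nM in 25 mM Hepes, 0.01% Triton X-100, pH 7.0, preincubated 15 min at room temperature with compound. Reaction started with 40 uM arachidonic acid, 30 min at room temperature. Hydroperoxide measured by Fe-xylenol orange, 573/405 nm absorbance ratio.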
* hit, by the source's call; u = inconclusive; x = no result given; [ ] = remark or other dose. Unless noted, calls come from the whole dose curve; as a rule, active = well fitted curve in the direction sought with a large enough effect; inconclusive = small, poorly fitted or top-dose-only effect, or another doubt; inactive = no such curve, though single readings can be large; an effect the other way counts as inactive or inconclusive.

SMILES | A549 tox | Nrf2 ARE act | Nrf2 inh | LDHA block | ERG-DNA inh | ALOX12 inh
COc1ccc(S(=O)(=O)C(C#N)c2nc3ccccc3nc2N2CCCCC2)cc1 (stereo not drawn) | -21% | 0% | -21% | 1 | 0% | u
O=C(/C=C/c1ccccc1)NC(NC(=S)Nc1ccc(C(=O)O)cc1)C(Cl)(Cl)Cl (stereo not drawn) | -6% | -1% | 10% | -5 | -18% | u
COc1ccc(-c2csc(=Nc3ccccc3)n2CCO)cc1F | -13% | 10% | u | 0 | 0% | u
COc1ccc(C(=O)CSc2nnc(-c3ccco3)n2C)cc1 | -3% | 3% | 26% | 1 | -3% | 1%
O=C(Nc1ccc(F)cc1F)c1cc(C2CC2)nn1-c1ccccc1 | x | x | x | 1 | x | u
CCCc1nnc(NC(=O)CCC(=O)N2CCN(Cc3ccc(Cl)cc3)CC2)s1 | -1% | 0% | 15µM* | -3 | 4% | u
CN(CC(=O)Nc1c(Cl)cccc1Cl)C(=O)c1ccccc1SCC(=O)N1CCCC1 | 11% | 0% | 4% | -9 | -2% | -3%
COc1ccc(NC(=O)Cc2c(C)c3ccc(O)c(C)c3oc2=O)c(OC)c1 | x | x | x | -4 | x | u
O=C1NN(c2ccc(F)c(Cl)c2)C(=O)/C1=C\c1cccc(OC(=O)c2cccs2)c1 | -2% | 3% | x | -4 | 1% | -32%
C=CCn1c(C)cc(C(=O)COc2ccc(N(C)S(=O)(=O)c3ccc(NC(C)=O)cc3)cc2)c1C | -23% | 25% | 16µM* | 1 | 16% | 5%
O=S(=O)(NC1CCCC1)c1ccc(S(=O)(=O)N(Cc2cccs2)CC2CCCO2)cc1 (stereo not drawn) | -13% | 0% | 18µM* | -2 | -3% | 3%
CCN(CC)c1ccc(C=Nc2ccc(Nc3ccccc3)cc2)cc1 | x | x | x | -2 | x | 20µM*
CCCOc1ccccc1Oc1ncccc1CNC(=O)Nc1ccc2c(c1)OCCCO2 | x | x | x | 10 | x | u
Oc1ccccc1N=Cc1sc2ccccc2c1Cl | 0% | 11µM* | 9% | 8 | -5% | -30%
C=C(C)CC1(Nc2ccccc2C)CCCCC1 | x | x | x | 8 | x | u
COc1cc(NC(=S)Nc2cccc(Cl)c2Cl)c(OC)cc1Cl | 1% | 0% | -1% | 0 | 1% | -16%
COc1cc(OC)cc(C(=O)N[C@H](C(=O)Nc2nc3c(s2)CCCC3)C(C)C)c1 | -17% | 8% | 23µM* | -4 | 6% | -14%
Cc1cc(N2CCCC2)nc2ccc(NC(=S)NCCCN3CCC(C)CC3)cc12 | 9.2µM* | 12% | -1% | -1 | 0% | -17%
O=C(/C=C/c1cccc([N+](=O)[O-])c1)c1cccs1 | 2% | 16µM* | u | -9 | 17% | -1%
COc1ccc(C2c3c(ncn(CCCO)c3=N)Oc3ccc4ccccc4c32)cc1 (stereo not drawn) | -11% | 7% | u | -8 | -3% | u
O=C(CC12CC3CC(CC(C3)C1)C2)NC(=S)NCc1ccco1 | u | 10% | 3% | -6 | 1% | 28µM*
CCc1ccc(CNC(=O)c2cc3c(C)nc4ccccc4c3o2)cc1 | -25% | 3% | 15µM* | 3 | 0% | 4%
CCOC(=O)N1CCN(c2nc(=S)n(-c3ccccc3)c(C)c2C(C)=O)CC1 | -15% | 0% | x | 3 | 1% | 32µM*
COc1cccc2cc(C(=O)OCC(=O)N3CC(C)OC(C)C3)c(=O)oc12 (stereo not drawn) | -3% | 16µM* | -6% | -18 | 0% | 11%
O=C1N/C(=N\S(=O)(=O)Cc2ccccc2)S/C1=C/c1cc([N+](=O)[O-])ccc1O | -28% | 0% | 3% | -37* | 17% | -29%
SMILES | A549 tox | Nrf2 ARE act | Nrf2 inh | LDHA block | ERG-DNA inh | ALOX12 inh
CCOc1ccc(S(=O)(=O)N2CCN(C(=S)NCc3ccccc3)CC2)cc1 | 3% | 1% | 26µM* | -2 | -2% | 13%
CCc1ccc(N2CC(c3nc4ccccc4n3Cc3ccccc3C)CC2=O)cc1 (stereo not drawn) | -7% | 1% | 15µM* | 2 | -1% | -21%
O=c1[nH]c2cc([N+](=O)[O-])ccc2c2cc(Br)ccc12 | x | 3.2µM* | x | 6 | x | -14%
COc1ccc(S(=O)(=O)N2CCN(Cc3ccc(Cl)cc3)CC2)cc1 | -2% | -1% | u | -21 | x | u
Cc1cccc(NC(=O)CN2CCN(CCc3ccccc3)CC2)c1 | x | x | x | -25 | x | 18%
O=C(NNC(=S)NC(=O)c1cccc([N+](=O)[O-])c1)c1ccc(O)cc1 | -14% | 1% | 2% | -7 | 10% | 8%
CC(C)c1ccc(NC(=O)C(c2ccccc2)N2CCC3(CC2)OCCO3)cc1 (stereo not drawn) | -23% | 0% | 15µM* | -6 | 2% | u
O=C(c1ccccc1Cl)N1CCC(c2nn(-c3ccc(Cl)cc3)c(=O)[nH]2)CC1 | x | x | x | x | x | 35µM*
Cc1ccccc1NC(=O)Cn1c(=O)c2cccn2c2ccccc21 | x | x | x | -9 | x | u
COc1cccc(C(=O)Nc2ccncc2)c1OC | -4% | 0% | 23µM* | 6 | -1% | -14%
COc1cccc(/C=N/Nc2ncnc3scc(-c4ccccc4)c23)c1OC | 10%[1.84 µM] | 13% | 13µM* | 2 | 0% | 3%
Cc1cccc(-c2cc(C(=O)O)c3cc(C)ccc3n2)c1 | x | x | x | -12 | x | u
Cc1noc(-c2ccc3c(c2)OCO3)c1C(=O)N1CCC(Cc2ccc(F)cc2)CC1 | x | x | x | x | x | -2%
